# Screens: PubChem BioAssay, National Center for Advancing Translational Sciences (NCATS)
# Compounds with a hit are over-represented: about 5.4% of the library has one in this group of screens.
# LASV entry inh: Lassa virus entry inhibition | Lassa virus pseudotype entry inhibition, cell reporter | Potency, µM (doses to about 37.9 µM), for the others: at the top dose activity change, negative = inhibition, hits mostly inhibitors | 300,000 compounds, 1.2% hits | AID 540256; calls by dose curve; tested in HEK293 cells; note: nearly all actives have a fitted effect of over 50% in size
# Marburg entry inh: inhibitors of Marburg virus binding or cell entry | Marburg virus pseudotyped entry inhibition, cell reporter | Potency, µM (highest dose often 37.8 µM), for inactives: at the highest dose activity change, negative = inhibition, hits mostly inhibitors | 300,000 compounds, 1.8% hits | AID 540276; calls by dose curve; tested in HEK293 cells
# Sm TGR block: blocks Schistosoma mansoni thioredoxin glutathione reductase; Q962Y6; purified TGR, DTNB reduction, TNB absorbance 405 nm; Potency, µM (top dose mostly 114 µM), without a hit: at the top dose activity change, negative = inhibition, hits mostly inhibitors; 360,000 compounds, 3% hits; AID 485364; active = well fitted inhibition curve with a large enough effect; inconclusive = small, poorly fitted or top-dose-only effect; inactive = no such curve, though single readings can be large or run the other way; note: nearly all actives have a fitted effect of over 60% in size
#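 TGR 20 nM + NADPH 100 uM (dispensed conc.), cpd preinc 15 min RT; start with NADPH (500 uM addition) then DTNB (15 mM addition). Kinetic TNB absorbance, 405 nm filter. Four-parameter Hill fit across titration.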
# FMDV antiviral: foot and mouth disease virus antiviral activity. FMDV antiviral cell-based qHTS. Potency, µM (series often up to 57.9 µM), for inactives: at the highest dose activity change, negative = inhibition, usual class: inhibitors. 410,000 compounds, 1.2% hits. AID 1159524; calls by dose curve; tested in HEK293T cells; note: read-out not given here; nearly all actives have a fitted effect of over 45% in size
# VACV Venus inh: vaccinia inhibition (Venus reporter) | Vaccinia virus Venus reporter expression, fluorescence | Potency, µM (highest dose often 36.5 µM), without a hit: at the top dose activity change, negative = inhibition, most hits filed as inhibitors | 330,000 compounds, 0.46% hits | AID 720580; calls by dose curve; tested in A549 cells; note: nearly all actives have a fitted effect of over 30% in size
# VACV mCherry inh: vaccinia inhibition (mCherry reporter); Vaccinia virus mCherry reporter infection, fluorescence; Potency, µM (titrated, usually from 36.5 µM), inactives show at the top dose activity change, negative = inhibition, actives largely listed as inhibitors; 310,000 compounds, 0.63% hits; AID 720579; calls by dose curve; tested in A549 cells; note: nearly all actives have a fitted effect of over 35% in size
# * hit, by the source's call; i = inactive; ? = inconclusive; . = not tested or not shown; ! = repeats disagree; [ ] = another dose, or the depositor's remark. % is set by controls: 0 for no effect and ±100 for the full control effect; potency is the fitted concentration of half-maximal effect.
SMILES,LASV entry inh,Marburg entry inh,Sm TGR block,FMDV antiviral,VACV Venus inh,VACV mCherry inh
CNS(=O)(=O)c1cccc(C(=O)OCC(=O)c2c(N)n(C)c(=O)n(C)c2=O)c1,-16%,10%[46.1 µM],1%,15%,-3%,11%
CNS(=O)(=O)c1cccc(C(=O)OCc2cc(C(C)=O)ccc2OC)c1,-23%,-16%[14.2 µM],2.8µM*,-5%,-12%,-11%
CCOC(=O)c1c(NC(=O)CCS(=O)(=O)c2ccccc2)sc2c1CC(C)(C)NC2(C)C,?,-13%,40µM*,-8%,-11%,-13%
CC(=O)c1ccc(Nc2nc(=O)c3cccnc3s2)cc1,?,?,4%,47%,-25%,?
CCOc1cccc(C=Nc2cc(C)cc(C)c2O)c1O,.,-2%,4µM*,2%,.,.
Cc1cccc(Nc2nc(NCc3ccco3)nc(N)c2[N+](=O)[O-])c1,?,5.6µM*,0%,4%,0%,-15%
COc1cc(OC)cc(C(=O)NCC2Cc3cccc(-c4nc(C)cnc4C)c3O2)c1 (configuration not stated),.,.,.,-12%,8%,-12%
Cc1cccc(NC(=O)C2CCCN2S(=O)(=O)c2ccc3nc(-c4ccccc4)[nH]c3c2)c1 (configuration not stated),-23%[46.1 µM],.,0%,-26%,-10%,-15%
Cc1ccc(/C=C2\SC(=S)N(/N=C/c3cc([N+](=O)[O-])ccc3O)C2=O)o1,-26%,5%,8.9µM*,11%,12%,-2%
COc1ccc(N2CCN(CCCNC(=O)c3ccc4nc(Cc5ccccc5)oc4c3)CC2)cc1,?,.,1%,25µM*,-27%,-27%
C[N+]1=C(/C=N/O)CCCC1,.,2%,.,.,.,.
CC(=O)Nc1c2c(nn1-c1ccccc1)CS(=O)C2 (configuration not stated),.,.,-22%,-6%,.,.
COc1ccc2c(/C=N/NS(=O)(=O)c3ccc(C)cc3)c[nH]c2c1,-23%,-10%[46.1 µM],14µM*,62%,1%,?
Cc1cccc(C(=O)O/N=C(\N)c2ccc(Cl)cc2)c1,.,.,0%,62%,.,.
COC(=O)C1(C(=O)OC)CC(CO)C(=O)[C@@H]1c1ccccc1 (some centres not stated),.,-8%[14.2 µM],.,.,.,.
COc1ccc(C)cc1NC(=O)Cn1nc(N2CCN(c3ccccc3OC)CC2)ccc1=O,3%[46.1 µM],.,1%,-12%,-13%,-27%
COCCN=C1N[C@@H](c2ccccc2)C(C(=O)OC)=C(C)N1Cc1ccccc1,.,.,22µM*!,-16%,-8%,-26%
Cc1ccccc1OCCC(=O)N(Cc1ccccc1)c1c(N)n(Cc2ccccc2)c(=O)[nH]c1=O,11µM*,4%,-20%,0%,-21%,-10%
Cc1ccc(C(=O)N2CCN(c3ccccc3F)CC2)cc1NC(=O)c1nsc2ccccc12,?,.,1%,-16%,-20%,-10%
Nc1nc(Nc2cccc(Cl)c2)nc(NCc2ccco2)c1[N+](=O)[O-],?,5.6µM*,-26%,?,-12%,-30%
COC(=O)[C@H](CO)N1C(=O)[C@@H]2[C@@H](C1=O)[C@H]1C=C[C@@H]2C1,4%[46.1 µM],.,.,.,.,.
CCc1cccc(C)c1NC(=O)c1cc2ccccc2o1,-6%[46.1 µM],.,-7%,?,-15%,i
O=C(C=Cc1ccco1)N1CCOCC1,0%[46.1 µM],22%[46.1 µM],.,24%,4%,i
COc1cc(/C=C/CN2CCN(Cc3ccc(C)o3)C(CCO)C2)ccc1O (configuration not stated),?,-5%[46.1 µM],13µM*,-18%,-4%,i
CNC(=S)N/N=C/c1cn(Cc2ccc(F)cc2)c2ccccc12,?,?,-5%,?,?,3.2µM*
SMILES,LASV entry inh,Marburg entry inh,Sm TGR block,FMDV antiviral,VACV Venus inh,VACV mCherry inh
O=[N+]([O-])c1ccc(N2CCN(Cc3ccccc3)CC2)c2c1no[n+]2[O-],.,.,.,28µM*,4%,?
Cc1cccc(N(Cc2ccccc2)C(=O)c2ccc(F)c(S(=O)(=O)N3CCOCC3)c2)c1,-27%,11µM*,-4%,-5%,-16%,-1%
CCCN(CCC)C(=O)CSc1nnc2cc(C)c3ccccc3n12,13%[46.1 µM],-24%[46.1 µM],-3%,-11%,-2%,-3%
O=C(/C=C/c1ccco1)NCC(=O)N/N=C/c1ccc([N+](=O)[O-])cc1,.,.,8.9µM*,-3%,.,.
COC(=O)c1ccc(C2c3c(oc4ccccc4c3=O)C(=O)N2CCCN2CCOCC2)cc1 (configuration not stated),.,.,25µM*,-13%,-2%,-11%
CCOc1cc(C(=O)Nc2cccc(-c3nc4ccccc4o3)c2)cc(OCC)c1OCC,?,-21%[46.1 µM],8%,0%,-6%,-7%
CCCCOC(=O)c1ccc(NC(=S)NC(=O)c2ccco2)cc1,16µM*,?,?,-9%,-4%,-23%
CC(=O)Nc1sc2c(c1C#N)CCCC2,7%,20%[46.1 µM],-4%,38%,-10%,i
Cc1ccc(C(=O)COC(=O)COc2ccccc2[N+](=O)[O-])s1,14%,?,-16%,-1%,-4%,-11%
C=C(Br)COC(c1ccco1)[C@H](Cc1ccccc1)NC(=O)OC(C)(C)C (some centres not stated),.,.,.,.,-23%,-9%
O=C(Cn1c(=O)n(-c2ccc(Cl)cc2)c(=O)c2sc3ccccc3c21)NC1CCCCC1,1%[46.1 µM],4%[46.1 µM],1%,7%,-2%,9%
Cc1nn(C)c2c1c(-c1ccccc1)cc(=O)n2Cc1ccccc1Cl,-6%[46.1 µM],.,13%,-18%,-1%,-5%
Cc1c(N=NC2=C(O)CC(C)(C)CC2=O)c(=O)n(-c2ccccc2)n1C,13%[46.1 µM],4%[46.1 µM],13µM*,-1%,-17%,-11%
CCOC(=O)N1CCC(NC(=O)CS(=O)(=O)Cc2nc(-c3ccccc3C)oc2C)CC1,11%,-20%,45µM*,?,-15%,-21%
COc1ccccc1CN1CCNC(=O)C1CC(=O)O (configuration not stated),10%,-1%,79µM*,27%,-9%,i
COC(=O)C1=C(C)N(Cc2ccccc2)C(=O)NC1c1ccccc1 (configuration not stated),-20%[14.3 µM],?,.,.,.,.
C#CCNC(=O)C1=C[C@H](c2ccc(C(F)(F)F)cc2)C[C@H](OCc2ccc(CO)cc2)O1,.,.,40µM*,-11%,-18%,i
COc1ccc(Cn2ccc3nc(C)c(C(=O)N4CCN(c5ccc(F)cc5)CC4)cc3c2=O)cc1,-18%[46.1 µM],.,5%,?,-18%,-22%
Cc1ccc(CN2[C@H](C)[C@H](c3ccccc3)OCCS2(=O)=O)cc1,.,.,.,.,-27%,-10%
COc1cc(C2C(=O)N(C3CCCCC3)CC(=O)N2C2CCCC2)ccc1OC(C)C (configuration not stated),11%[46.1 µM],.,9%,-27%,-7%,i
Cc1cc(C)cc(C(=O)Nc2ccc(-c3nc4ncccc4o3)cc2)c1,-10%[46.1 µM],-5%[46.1 µM],6%,0%,?,?
O=C(NN1C(=O)/C(=C/c2ccc(O)c([N+](=O)[O-])c2)SC1=S)c1ccccc1Cl,-26%,-6%[46.1 µM],-16%,?,17%,4%
O=C(CCS(=O)(=O)c1ccc(F)cc1)Nc1nnc(-c2cccs2)o1,8%,-12%,-2%,-21%,13µM*,?
Oc1c(CN2CCc3ccccc3C2)cc(Cl)c2cccnc12,.,.,-13%,?,?,2.5µM*
